# From PubChem BioAssay AID504652 (National Center for Advancing Translational Sciences (NCATS), 2011)
# Out of some 360,000 compounds screened, about 11,000 (3.1%) were called active. Many of the other results were omitted from the sample, so actives are more common in it than they were. Values without a mark were called inactive. No stated cut-off is given here; in the data, active means activity change below about -30%; inactive means the rest.
# Target: D(1A) dopamine receptor (Homo sapiens) (UniProt P21728)
# Test: Antagonist of Human D 1 Dopamine Receptor: qHTS
# Details: HEK293 TREx D1 cells, calcium flux, dopamine EC80; at 10 µM; active compounds read low
# How it was run: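 Tetracycline-induced HEK293 T-REx cells with force-coupled D1 receptor were loaded with a no-wash calcium dye. Compound was added after a 10 s baseline and read kinetically for 180 s; EC80 dopamine was then added and calcium flux followed another 180 s.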
# On the % scale 0 is the no-effect control and ±100 the full control effect.
# Chain of D(1A) dopamine receptor (Homo sapiens) (P21728 whole entry, looked up): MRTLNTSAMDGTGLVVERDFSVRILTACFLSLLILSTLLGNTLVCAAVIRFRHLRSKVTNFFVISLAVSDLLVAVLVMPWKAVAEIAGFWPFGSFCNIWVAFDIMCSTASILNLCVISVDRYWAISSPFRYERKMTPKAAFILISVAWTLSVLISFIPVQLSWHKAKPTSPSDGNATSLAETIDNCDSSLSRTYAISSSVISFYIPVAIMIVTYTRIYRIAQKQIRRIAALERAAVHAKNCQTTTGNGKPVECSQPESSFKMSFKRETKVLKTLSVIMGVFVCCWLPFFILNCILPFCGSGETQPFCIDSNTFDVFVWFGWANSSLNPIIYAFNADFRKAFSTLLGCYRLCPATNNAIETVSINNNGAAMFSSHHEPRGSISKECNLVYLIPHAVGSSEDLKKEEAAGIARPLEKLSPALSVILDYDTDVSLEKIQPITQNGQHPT
row,Structure (SMILES),"activity change, negative = inhibition"
1,O=C(NCc1ccc(F)cc1)c1ccc(Cn2c(SCc3ccc(F)cc3)nc3cccnc32)cc1,-10.7%
2,Cc1nnc(SC(C)C(=O)Nc2ccc(S(=O)(=O)NC3CCCCC3)cc2)s1 (stereo not given),-34.5% (active)
3,Cc1ccc(NC(=O)c2cccc(S(=O)(=O)N3CCCc4ccccc43)c2)nc1,3.95%
4,Cc1ccc(Cl)cc1NC(=O)CCC(=O)N1CC(C)Sc2ccccc21 (stereo not given),0.985%
5,COc1cccc(CNC(=O)C(=O)NCC(c2cccs2)S(=O)(=O)c2ccccc2)c1 (stereo not given),10.2%
6,O=C(O)CS/C(=C\c1ccc(F)cc1)c1nc2ccccc2s1,-33.3% (active)
7,CCn1c2ccccc2c2nnc(SCC(=O)O)nc21,6.1%
8,O=C1CSc2ccc(S(=O)(=O)NCc3ccccc3)cc2N1,-44.7% (active)
9,Cc1ccc(NS(=O)(=O)c2cn(C)c(=O)n(C)c2=O)c(C)c1,-34.8% (active)
10,CCn1cc(C(=O)N(C)Cc2ccccc2)c(=O)c2cc(S(=O)(=O)N3CCCCCC3)ccc21,-14.7%
11,Cc1ccc2nc(CN3CCN(S(=O)(=O)c4ccc(C)c(C)c4)CC3)oc2c1,-3.02%
12,Nc1ncc(S(=O)(=O)Nc2ccc(OC(F)(F)F)cc2)cn1,18%
13,CC(C)(C)N(Cc1ccccc1)C(=O)c1ccncc1,1.43%
14,Cn1c(=O)c2c(nc(SCC(=O)Nc3ccc(F)cc3)n2Cc2ccccc2)n(C)c1=O,6.42%
15,Cc1ccc(CNS(=O)(=O)c2ccc(C(=O)N(C)C)s2)cc1,5.34%
16,Cc1ccc(NC(=O)CCNS(=O)(=O)c2ccc3c(c2)oc(=O)n3C)cc1C,-0.228%
17,O=C(Nc1ccc(F)cc1F)c1cnn(-c2ccc(F)cc2)c1-n1cccc1,1.78%
18,COc1ccc(Br)cc1C1CC(=O)Nc2c1c(C)nn2-c1nc(C)cc(C)n1 (stereo not given),5.29%
19,Cc1cc(C(=O)COC(=O)C2CC2)c(C)n1-c1ccc(F)cc1,-6.5%
20,CONC(=O)c1cc(OCC(F)(F)F)ccc1OCC(F)(F)F,8%
21,CCc1ccc(S(=O)(=O)n2ccnc2)cc1,-16.9%
22,Cc1ccc(NC(=O)CSc2nc3c([nH]c4ccccc43)c(=O)n2-c2ccccc2)cc1Cl,-8.44%
23,CC(=O)Nc1ccc(NC(=O)C2CCCN(S(=O)(=O)c3ccc(Cl)cc3)C2)cc1 (stereo not given),-19.3%
24,O=S(=O)(c1cccc(-c2nnc3n2CCCCC3)c1)N1CCOCC1,2.28%
25,NC(=O)NC(=O)C(OC(=O)CCNS(=O)(=O)c1ccccc1)c1ccccc1 (stereo not given),-53% (active)
